Screening results from PubChem.
Shown are actives, neighbours in structure and some others; about 5% of the full set was active somewhere.
Tb PYK inh – inhibitors of Trypanosoma brucei pyruvate kinase. TbPYK enzyme, Kinase-Glo Plus ATP luminescence, 45 min. Potency, µM (highest dose often 76.8 µM), inactives show at the highest dose activity, negative = inhibition, actives largely listed as inhibitors. 410,000 compounds, 0.12% hits; further: potency means the concentration at half of the fitted maximal effect; nearly all actives have a fitted effect of over 50% in size
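Assay buffer: 50 mM TEA pH 7.2, 100 mM KCl, 10 mM MgCl2, 0.05% BSA, 0.01% Tween-20. Pyruvate kinase from T. brucei plus substrate met compound, then ADP (130 uM final). Luminescence was read post 45 min RT.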
LmPK inhibitor – inhibitors of Leishmania mexicana pyruvate kinase; Q27686; purified LmPK, Kinase-Glo ATP luminescence, 1 h; Potency, µM (titrated, usually from 57.5 µM), for inactives: at the highest dose activity change, negative = inhibition, most hits filed as inhibitors; 290,000 compounds, 0.37% hits; AID 1721; further: potency means the concentration at half of the fitted maximal effect
Target sequence (Q27686 whole entry, looked up): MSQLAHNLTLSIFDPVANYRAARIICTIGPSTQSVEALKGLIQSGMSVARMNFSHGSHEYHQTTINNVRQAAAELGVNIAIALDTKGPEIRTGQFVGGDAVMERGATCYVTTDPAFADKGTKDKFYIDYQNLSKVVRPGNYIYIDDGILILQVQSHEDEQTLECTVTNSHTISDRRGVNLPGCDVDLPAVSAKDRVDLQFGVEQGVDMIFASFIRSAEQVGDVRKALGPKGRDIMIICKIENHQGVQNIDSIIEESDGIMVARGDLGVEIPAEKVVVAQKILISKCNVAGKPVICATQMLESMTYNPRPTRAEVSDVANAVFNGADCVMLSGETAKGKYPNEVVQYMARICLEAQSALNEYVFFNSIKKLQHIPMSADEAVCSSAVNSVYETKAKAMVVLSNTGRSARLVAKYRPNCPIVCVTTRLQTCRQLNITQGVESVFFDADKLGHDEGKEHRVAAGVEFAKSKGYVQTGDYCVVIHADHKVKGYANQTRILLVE
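Screened at intermediate enzyme activity to detect both inhibitors and activators: LmPK at 0.1 nM, with a 0.5 nM enzyme column as activation reference. PEP 0.5 mM, ADP 0.1 mM; ATP detected by luminescence after 1 h.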
HCMV antiviral – blocks human cytomegalovirus replication; 410,000 compounds, 4.5% hits; activity change, negative = inhibition, % at 57.5 µM; HFF cells, HCMV-luciferase reporter, 72 h; stronger effect = lower value; in the data active means activity change below about -60%; inconclusive means no clear call, values can overlap the other calls; inactive means above about -39%
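After 16 h attachment at 37C, HFF cells received test compound and HCMV-luciferase (1 PFU/cell); reporter luminescence read 72 h later, data normalized against buffer-only and known inhibitor Salinomycin.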
Vaccinia Venus – inhibitors of vaccinia virus (Venus reporter). Vaccinia virus Venus reporter expression, fluorescence. Potency, µM (series often up to 36.5 µM), for inactives: top-dose activity change, negative = inhibition, most hits filed as inhibitors. 330,000 compounds, 0.46% hits. AID 720580; calls by dose curve; tested in A549 cells; further: potency means the concentration at half of the fitted maximal effect; nearly all actives have a fitted effect of over 30% in size
Vaccinia mCherry – inhibitors of vaccinia virus infection (mCherry reporter signal) | Vaccinia virus mCherry reporter infection, fluorescence | Potency, µM (series often up to 36.5 µM), for inactives: top-dose activity change, negative = inhibition, usual class: inhibitors | 310,000 compounds, 0.63% hits; calls by dose curve; tested in A549 cells; further: potency means the concentration at half of the fitted maximal effect; nearly all actives have a fitted effect of over 35% in size
* hit, by the source's call; i = inactive; ? = inconclusive; / = no result shown; + = active, no number; ! = not active in a repeat. Unless noted, the call rests on the fitted dose curve; in most records, active means well fitted curve in the direction sought with a large enough effect; inconclusive means small, poorly fitted or top-dose-only effect, or another doubt; inactive means no such curve, though single readings can be large; an effect the other way counts as inactive or inconclusive. On the % scale 0 is the no-effect control and ±100 the full control effect.

SMILES	Tb PYK inh	LmPK inhibitor	HCMV antiviral	Vaccinia Venus	Vaccinia mCherry
O=C(/C(=C/c1ccccc1)n1cncn1)c1ccc(Cl)cc1Cl	-2.5%	2.4%	26.6	-22.7%	-12.6%
CC1CCCC(C)N1C(=O)COC(=O)C12CC3CC(CC(Cl)(C3)C1)C2 (stereo not given)	5.2%	/	-62.6*	/	/
COc1ccc2c(c1)CCO[C@]21O[C@H](CCO)C[C@H](O)[C@H]1O	4.3%	/	26.0	6.0%	i
CCCOc1ccccc1/C=C1\SC(N)=NC1=O	5.1%	-6.7%	-63.5*	?	?
CCN1CCN(Cc2nc3ccc([N+](=O)[O-])cc3c(=O)n2-c2ccc(OC)cc2OC)CC1	-10.9%	-3.7%	106.4	-12.4%	-7.1%
Cc1ccc(NC(=O)Nc2nc3ccccc3s2)cc1NC(=O)Nc1nc2ccccc2s1	5.9%	3.7%	-74.3*	?	-23.5%
CC1CC[C@@]2(OC1)OC1C(O)C3C4CC[C@H]5CC(O[C@@H]6O[C@@H](CO)[C@H](OC7OC(CO)C(O)C(OC8OCC(O)C(O)[C@H]8O)[C@@H]7O[C@@H]7OC(CO)[C@H](O)[C@@H](O[C@@H]8OC(CO)C(O)C(O)C8O)C7O)C(O)C6O)C(O)C[C@]5(C)C4CC[C@]3(C)C1C2C (stereo not given in full)	/	/	/	8.91µM*	7.94µM*
COc1cc(NC(=O)CC2C(=O)N(c3ccc(Cl)cc3)C(=O)N2Cc2cccs2)cc(OC)c1 (stereo not given)	-0.7%	/	-29.4	-11.3%	-14.0%
C=C1C(=O)C=C[C@]2(C)C[C@@H]3OC(=O)[C@](C)(O)[C@H]3C[C@@H]12	0.8%	-11.4%	-98.0*	?	?
Cn1nc(CC(=O)Nc2ccc3c(c2)CCC3)c2ccccc2c1=O	3.5%	3.7%	-36.5	?	?
Cc1ccc(OCC(=O)Nc2ccc3c(c2)nc(CCN2CCN(c4ccccn4)CC2)n3C)cc1	-0.5%	/	-76.5*	-24.9%	-8.4%
COc1ccc(-c2csc(N(CCCN(C)C)C(=O)c3ccccc3Cl)n2)cc1	3.3%	/	-37.1	?	11.2µM*
CN1CCC(=NNC(=O)C(=O)Nc2ccc(F)cc2)CC1	-0.4%	-2.8%	-25.4	2.9%	-1.0%
COc1ccc2nc(NC(=O)c3cccs3)sc2c1	3.9%	12.6µM*	18.1	-17.7%	i
CC(=O)c1c(N2CCN(c3ccc(F)cc3)CC2)nc(=S)n(Cc2ccccc2)c1C	-19.2%	-2.2%	-68.0*	-23.0%	-3.6%
Cc1ccc(OCc2nnc(NC(=O)c3ccco3)s2)c(C)c1	-13.5%	0.5%	-105.2*	-6.2%	i
CCn1c(C)nc2cc(-c3nc4n(n3)Cc3ccccc3-4)ccc21	?	15.8µM*	/	?	/
CN(C)c1ccc(/C=C(/NC(=O)c2ccccc2)C(=O)NCCCn2ccnc2)cc1	-12.6%	0.9%	/	/	/
CN(C(=O)COc1ccc(Br)cc1Cl)C1CCCCC1	2.3%	1.9%	-16.4	-1.6%	-3.9%
C[C@]12CCC(=O)C[C@@H]1CC[C@@H]1[C@@H]2CC[C@]2(C)[C@@H](O)CC[C@@H]12	-12.6%	/	-61.2*	-14.1%	i
Cc1cc(C)n2nc(C(=O)N/N=C/c3cccs3)nc2n1	-13.8%	-3.0%	-14.1	-7.0%	-13.0%
C=CCc1cc(C)ccc1OCCn1ccnc1	0.3%	-0.9%	3.6	-12.0%	-16.8%
CC(C(=O)Nc1ccc(OCc2ccccc2)cc1)N1CCCC1 (stereo not given)	-0.2%	-6.1%	-35.2	-17.8%	i
COCCn1c(=NC(=O)/C=C/c2cccs2)sc2cc(NC(C)=O)ccc21	-12.0%	2.6%	45.5	-9.2%	-22.4%
CC1CN(S(=O)(=O)c2csc(C(=O)Nc3ccccc3)c2)CC(C)O1 (stereo not given)	0.2%	3.8%	-60.4*	-22.6%	-20.2%
SMILES	Tb PYK inh	LmPK inhibitor	HCMV antiviral	Vaccinia Venus	Vaccinia mCherry
C[C@]12CCC3C(CC[C@H]4C[C@@H](O)CC[C@]34C)C1CC[C@@]2(O)C(F)(F)F (stereo not given in full)	/	/	-60.8*	/	/
CCn1cc(C(=O)O)c(=O)c2cnc(N3CCN(C(=S)NC(=O)c4ccc(Cl)cc4)CC3)nc21	-6.7%	14.1µM*	/	-9.5%	-11.9%
COc1ccc(/C=N/n2c(-c3ccco3)nc3ccccc3c2=O)cc1	2.5%	1.7%	-38.0	-13.9%	-19.0%
CCC(c1nnnn1-c1ccc2c(c1)OCCO2)N1CCN(c2ncccn2)CC1 (stereo not given)	2.8%	/	7.4	-6.2%	11.8%
C=CCCc1ccc(C#N)c(SCc2c(C(=O)OCC)c3cc(OC(C)=O)c(Br)cc3n2C)n1	2.1%	4.9%	/	-3.7%	i
CN1CCCN(C(=O)c2ccc(Cl)cc2)CC1	-11.9%	-3.6%	27.6	4.3%	2.6%
CCOC(=O)C1(CC2CC2)CCN(Cc2cn[nH]c2-c2ccccc2)CC1	0.5%	1.9%	-27.6	/	/
O=C(CCl)Nc1cc(SCC(O)CO)cc([N+](=O)[O-])c1 (stereo not given)	-0.7%	1.5%	-98.8*	3.98µM*	2.82µM*
CC1=CC2OC3CC4OC(=O)C=CC=CC(=O)OCCC(C)C(O)C(=O)OCC2(CC1O)C4(C)C31CO1 (stereo not given)	-4.8%	/	/	/	/
Cc1ccc(Cn2ccsc2=NC(=O)CCl)cc1	1.1%	0.7%	-99.0*	/	/
Cn1c(=O)c2c(nc(NCCNC(=O)c3ccco3)n2Cc2ccccc2Cl)n(C)c1=O	0.9%	1.5%	37.5	/	/
CCC(=O)Nc1nc2ccc([N+](=O)[O-])cc2s1	-5.2%	6.3%	-60.0*	-10.0%	-13.4%
CCCCCCNc1nc(-c2ccc(OC)cc2)c(CCC(=O)O)s1	-4.6%	-0.2%	-61.6*	-2.1%	-11.3%
CC(C)c1cc[n+](-c2nc([O-])sc2C=O)cc1	28.2µM*	-0.6%	10.4	-5.6%	/
Cc1ccc(C)c(OCC(=O)Nc2nc3ccc([N+](=O)[O-])cc3s2)c1C	-20.9%	6.1%	-65.5*	/	/
COc1ccc(NC(=O)CCN2CCN(c3cccc(Cl)c3)CC2)cc1	-4.3%	/	-10.4	-15.0%	-19.4%
COc1nc2ccccc2c(=O)n1-c1ccc(C)cc1	9.9%	2.8%	-20.4	-13.5%	-19.3%
CCCNC(=O)c1nnsc1S(=O)(=O)c1ccc(Cl)cc1	3.2%	0.1%	-99.1*	12.6µM*	?
CC(C)c1ccc(C2c3c(-c4ccccc4O)n[nH]c3C(=O)N2Cc2ccncc2)cc1 (stereo not given)	1.3%	/	-78.6*	-27.1%	-24.7%
COc1ccc(N2CCN(CCCNC(=O)c3ccc4nc(CCc5ccccc5)oc4c3)CC2)cc1	3.3%	/	-14.2	?	?
CCOc1cccc(C=Nc2cc(C)cc(C)c2O)c1O	-11.1%	22.4µM*	24.6	/	/
Cc1ccc(-n2nnnc2SCC(=O)Nc2ccc(N3CCN(C)CC3)cc2)c(C)c1	2.9%	2.7%	-98.8*	/	/
Cc1ccc(Cl)cc1NC(=O)CCn1cccc1	-0.1%	-1.1%	-33.0	-8.6%	-26.1%
